Data published in PubChem BioAssay AID463212 (Sanford-Burnham Center for Chemical Genomics, 2010).
In all, about 330,000 compounds went through this assay and about 4,400 (1.3%) were called active. For the sample, actives were picked, then their nearest neighbours and some compounds at random. A number with no mark means an inactive call.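 Rule for the calls: active = growth inhibition of the mutant yeast at or above 50%; inactive = the rest.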

Test: growth inhibitors of tim23-1 mutant yeast, primary screen, luminescence, uHTS (AID 463212);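 note: temperature-sensitive mutant grown at 25 °C; plate controls were DMSO-treated mutant yeast for no effect and medium wells lacking yeast for full effect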
Conditions: S. cerevisiae tim23-1 growth, BacTiter-Glo luminescence, 24 h; at 20 µM; hits give high values

Compound	inhibition
CC1CCN(Cc2nc3c(c(=O)n(C)c(=O)n3C)n2CCc2ccccc2)CC1	5.06%
CSc1nccc(NC(=O)c2ccc(C(C)(C)C)cc2)n1	42.9%
Clc1ccc(Cc2nnc(-c3cccs3)o2)cc1	15%
O=C(c1ccco1)N1CCN(C(=O)c2cc(-c3ccccc3F)no2)CC1	19.6%
COc1ccc(-c2cn[nH]c2-c2ccc(OC)cc2)cc1	47.7%
COC(=O)c1ccc(/C=C2/C(=O)Oc3ccccc32)cc1	34.3%
Cc1ccc(Nc2nc(-c3ccc(O)cc3O)cs2)nc1	65.9% (active)
CCn1ncc(Br)c1C(=O)Nc1cc(C)ccc1F	38.3%
COc1ccc(/C(N)=N/OC(=O)Oc2ccccc2)cc1	14.8%
O=C(CN1CCN(c2ccc(F)cc2)CC1)Nc1ccccc1	7.47%
O=C(CSc1ncn[nH]1)Nc1ccc(Br)cc1Br	-3%
Nc1nnnn1CC(=O)N/N=C/c1ccc(-c2cccc(Cl)c2)o1	1.59%
CC(C)c1ccc(NC(=S)NC2CC3C=CC2C3)cc1 (centres undefined)	50.9% (active)
O=[N+]([O-])c1ccc(C=Nc2ccc(Cl)cc2Cl)s1	60.2% (active)
COc1ccc(-c2nc3cnccn3c2NC2CCCCC2)cc1-c1cccc(Cl)c1	21.6%
CCOCCOCCC(C(=O)O)P(=O)(c1ccccc1)c1ccccc1 (centres undefined)	20.6%
O=C(N/N=C/c1cccc(OCc2ccccc2)c1)c1ccc(Br)o1	47.5%
CCOc1ccc(C(CC(=O)O)NC(=O)Cc2ccccc2)cc1OC (centres undefined)	-3.51%
Cc1cc(C)nc(SCC(=O)N(C)C)n1	3.33%
O=C(NCc1nnc(SCC(=O)N2CCCc3ccccc32)o1)c1ccccc1F	19.1%
CN1CCN(C(CNS(=O)(=O)c2cccs2)c2cccnc2)CC1 (centres undefined)	7.24%
COc1ccc(NC(C)=O)cc1NC(=O)CN1CCN(C2c3ccccc3-c3ccccc32)CC1	26.8%
COc1ccc(-c2onc(C)c2-c2ccc3c(c2)OCCO3)c(O)c1	28.1%
CCN(CC)C(=O)N1CCN(C(=O)c2ccc(C)cn2)CC1	8.95%

Compound	inhibition
Cc1cccc(Nc2nc(-c3ccccc3)cs2)n1	55.1% (active)
N/C(=N\OC(=O)CCc1ccccc1)c1ccc(Cl)cc1	73.6% (active)
CCN(CC)S(=O)(=O)c1ccc(CNC(=O)CN2C(=O)NC3(CCc4ccccc43)C2=O)cc1 (centres undefined)	9.27%
COc1ccc(NC(=O)C2=C(C)NC(=O)NC2c2ccccc2[N+](=O)[O-])cc1 (centres undefined)	1.02%
COc1ccc(C(=O)Nc2ccccc2C(=O)N/N=C/c2ccccc2OC)cc1	78.3% (active)
CCc1nc2sc(C(=O)O)c(N)c2c2c1CCCC2	-17.3%
CCCCOc1ccc(CON(C(C)=O)C(C)=O)cc1Cl	27%
CN(C)/C=C(/C(=O)c1ccccc1Cl)S(C)(=O)=O	8.01%
COc1ccc(-n2cnc3cc(C(=O)NC4CCCC4)ccc32)cc1	17.7%
O=C(NC1CCCCC1)c1ccc(-c2ccc(Cl)cc2)o1	45.4%
COC(=O)[C@]1(C)N[C@H](c2ccc(-c3ccc(Cl)c(Cl)c3)cc2)[C@@H]2C(=O)N(C)C(=O)[C@@H]21	30.7%
CCNC(=O)c1cnn(-c2ccccc2)c1-c1ccccc1	0.114%
COc1ccc(S(=O)(=O)N2CCOCC2)cc1NC(=O)CSc1cc(C)ccc1C	7.5%
COc1ccc(/C=N/Nc2ccccc2C(=O)O)cc1	17%
O=C(COc1ccc([N+](=O)[O-])cc1Cl)Nn1cnnc1	6.97%
O=C(Nc1ccccc1)c1cc2ccccc2[nH]1	-6.12%
CCn1c(SCc2cccc(C(=O)O)c2)nnc1-c1ccc(Cl)cc1	10.3%
CCn1c(SCC(=O)Nc2cc(C)ccc2C)nnc1-c1cnccn1	5.06%
CN(C)/N=C/c1cn(-c2ccccc2)nc1-c1cccnc1	50.3% (active)
O=C(COC(=O)c1ccc(O)cc1O)c1ccc2c(c1)OCCO2	59% (active)
O=C(CSc1nnnn1C1CCCC1)N1CCCCC1	4.13%
CN(C)S(=O)(=O)N1CCN(c2ccc([N+](=O)[O-])cc2)CC1	9.07%
Cc1ccc(C(C(=O)NCC2CCCO2)N(C(=O)c2snc(C(N)=O)c2N)c2ccc(C(C)C)cc2)o1 (centres undefined)	32.2%
Cc1[nH]c2ccccc2c1-c1ccc(Cl)nn1	5.43%

Compound	inhibition
CCOc1ccc(CC(=O)NCCS(=O)(=O)N2CCN(c3ccccc3)CC2)cc1	-7.53%
O=C(CNC(=O)C1COc2ccccc2O1)N/N=C/c1cc(Br)c(O)c(Br)c1 (centres undefined)	12.1%
COc1cccc(NC(=O)CN(C)C(=O)CSCc2nc3scc(-c4cccs4)c3c(=O)[nH]2)c1	4.94%
Cc1cc(OC(=O)c2c(Cl)cccc2Cl)nc(C)n1	23.1%
COc1ccc(C(=O)O/N=C(\N)Cc2ccc(Cl)cc2Cl)cc1OC	60.3% (active)
CCOC(=O)c1c(N)nn(C(=O)c2ccccc2)c1-c1ccccc1	27%
CCOc1cccc(NC(=O)Cn2nc(-c3ccc4c(c3)OCCO4)ccc2=O)c1	-11.4%
CCC1(CC)NC(=O)N(Cc2nc3ccccc3s2)C1=O	21.9%
CCCn1nc(C(=O)NNC(=O)CCOc2ccccc2OCC)c2ccccc2c1=O	-4.04%
Cc1[nH]c2ccccc2c1/C=C(/C#N)C(=O)NC(C)C	10.2%
O=C1C(C=NCC2CCCO2)=C(O)c2ccccc21 (centres undefined)	6.49%
CC(OC(=O)CCCc1c[nH]c2ccccc12)C(=O)Nc1ccc(S(N)(=O)=O)cc1 (centres undefined)	11.1%
CCN(CC)C(=O)c1nc[nH]c1C(=O)N(C)Cc1ccccc1	8.93%
COc1ccc([N+](=O)[O-])cc1-c1nc2ccccc2nc1-c1ccccc1	36.6%
COc1cc(/C=C2/C(=O)ON=C2C)ccc1OCc1cccc(F)c1	52.2% (active)
COC(=O)c1c(NC(=O)COc2ccc(Cl)cc2Cl)sc2c1CC(C)(C)NC2(C)C	60.1% (active)
Cc1cccc(C)c1NC(=O)CN(C)C(=O)CCC(=O)c1ccccc1	15%
COc1cccc(C2Nc3cccc4cccc(c34)N2)c1	57.5% (active)
CCC[C@H]1CCCC/C=C\CCCC(=O)OCCN1C(=O)OC(C)(C)C	9.84%
COc1cc(Br)cc(/C=N/c2ncn[nH]2)c1O	72.2% (active)
NC(=NC(=O)c1ccccc1)C1=C(O)CCC1=O	15.3%
CN(CCC1CCOCC1)C(=O)CC1C(=O)NCCN1Cc1cccc(F)c1 (centres undefined)	-8.17%
COc1cccc(NC(=O)COC(=O)CCOc2ccccc2OC)c1	8.9%
O=C(CNC(=O)OCc1ccccc1)Oc1cc2oc(=O)cc(-c3ccccc3)c2cc1Cl	54.3% (active)

Compound	inhibition
COc1ccc(/C=C2/C(=O)N(c3ccccc3)N=C2C)c(OC)c1	52.9% (active)
S=C(NNC(=S)NC1CC2C=CC1C2)NC1CC2C=CC1C2 (centres undefined)	6.32%
CC(CC(=O)N1CCN(c2ccccc2)CC1)S(=O)(=O)c1ccc2c(c1)NC(=O)CS2 (centres undefined)	-6.88%
CC1(C)C2CCC1(C)C(OC(=O)c1ccc(O)cc1)C2 (centres undefined)	70% (active)
COc1ccc(C(=O)COC(=O)CN2C(=O)C3CC=CCC3C2=O)c(OC)c1 (centres undefined)	12.1%
COc1ccc(Oc2coc3cc(OC(=O)c4cncc(Br)c4)ccc3c2=O)cc1	-12.3%
O=C1C=C(c2cccc(Cl)c2O)C[C@@H](c2ccc(F)cc2)C1	63.4% (active)
Cc1ccc(Cl)c(OCC(=O)N2CCc3ccccc3C2)c1	35.1%
O=C(NOCc1ccccc1)c1cccc([N+](=O)[O-])c1	40.8%
O=C1CC(Sc2ncn[nH]2)C(=O)N1c1ccccc1 (centres undefined)	51% (active)
Cc1csc(NC(=O)c2ccc(C)s2)n1	17%
CC1(c2ccccc2)CC(C)(C)N(C(=O)c2cc([N+](=O)[O-])cc([N+](=O)[O-])c2)c2ccccc21 (centres undefined)	4.81%
CCC(C)n1c(-c2cc(OC)c(OC)c(OC)c2)nc2nc3ccccc3nc21 (centres undefined)	19.1%
Oc1c(CN2CCN(c3ccc(F)cc3)CC2)cc(Cl)c2cccnc12	54.1% (active)
O=C(Nc1nn(Cc2ccccc2F)cc1Br)c1cccs1	17.3%
O=C1N[C@@H](Cc2ccccc2)C(=O)N2[C@H]1C[C@]1(Br)c3ccccc3N(S(=O)(=O)c3ccccc3)[C@H]21	5.8%
CC(C)Cc1ccc(C(C)C(=N)N)cc1 (centres undefined)	3.35%
COc1ccc(CNS(=O)(=O)c2cc3c4c(c2)CCN4C(=O)CC3)cc1	9.82%
O=C(Nc1cc(-c2ccccc2)nn1-c1ccccc1F)c1ccc([N+](=O)[O-])cc1	18.1%
CC(=O)c1ccc(S(=O)(=O)NCCC(=O)N2CCN(c3ccccn3)CC2)cc1	12.9%
CN(C(=O)CC(NC(=O)c1ccccc1)(c1ccccc1)c1ccccc1)c1ccccc1	51.5% (active)
C[C@H]1CC[C@]2(O[C@@H](CCO)C[C@@H](O)[C@@H]2O)O1	23.4%
